Data published in PubChem BioAssay (Tox21).
Records with an inconclusive call do not appear. Entries that show only a call come without a potency. Unmarked numbers belong to inactive results. Activity calls are given as the source filed them. Unless noted, calls follow the shape of the full dose curve.

The molecules below were run against D(2) dopamine receptor (Homo sapiens) (UniProt P14416) (assay: Dopamine D2 receptor (DRD2) small molecule agonists, cell-based qHTS assay (AID 1963594; also: nearly all actives have a fitted effect of over 35% in size)). Conditions: HEK293-DRD2 cAMP HTRF, agonist mode, 30 min; series mostly up to 92.4 µM.
Outline: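 HEK293 cells stably expressing DRD2 were cultured 24 h at 37 C, then given Ro20-1724 (0.1 mM final) and compounds for 10 min at room temperature. NKH477 (200nM) was then added for 30 min. cAMP was read by HTRF.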

Chain of D(2) dopamine receptor (Homo sapiens) (P14416 whole entry, looked up): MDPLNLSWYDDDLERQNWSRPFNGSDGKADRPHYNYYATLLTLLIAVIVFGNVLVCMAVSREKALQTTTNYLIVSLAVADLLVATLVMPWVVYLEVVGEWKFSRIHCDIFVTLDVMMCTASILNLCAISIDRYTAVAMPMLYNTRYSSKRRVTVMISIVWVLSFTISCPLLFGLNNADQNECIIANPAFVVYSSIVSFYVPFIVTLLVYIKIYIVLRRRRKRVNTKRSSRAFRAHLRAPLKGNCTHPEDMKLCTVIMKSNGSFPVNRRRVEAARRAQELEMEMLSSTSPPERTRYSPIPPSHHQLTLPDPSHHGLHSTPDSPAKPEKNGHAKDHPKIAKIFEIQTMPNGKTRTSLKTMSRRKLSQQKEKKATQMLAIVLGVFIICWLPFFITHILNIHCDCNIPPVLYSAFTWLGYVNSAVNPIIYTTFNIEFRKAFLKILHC

SMILES	Potency	activation
O=C(O)c1cc(C(=O)O)c(C(=O)O)cc1C(=O)O	inactive	
O=S(=O)(O)c1ccc(N=Nc2c(O)ccc3ccccc23)cc1	inactive	
COS(=O)(=O)C(F)(F)F	inactive	
O=C(NS(=O)(=O)/C=C/c1ccccc1)c1ccc(F)cc1Cl	inactive	
CC(C)(Sc1cc(C(C)(C)C)c(O)c(C(C)(C)C)c1)Sc1cc(C(C)(C)C)c(O)c(C(C)(C)C)c1	inactive	
CCCCCc1ccc(N)cc1	inactive	
CC/C=C\CCOC(=O)c1ccccc1O	inactive	
O=C1OC(O)C(C(Cl)Cl)=C1Cl (centres undefined)	inactive	
CC1(C)CC(OC(=O)CCCCCCCCC(=O)OC2CC(C)(C)NC(C)(C)C2)CC(C)(C)N1		-4.7% [at 19 µM]
C=CC(=O)OCCOCCOC(=O)C=C	inactive	
FC(F)(F)C(F)(F)C(F)(F)C(F)(F)C(F)(F)C(F)(F)C(F)(F)C(F)(F)Br	inactive	
C=CC(=O)OCCOCC(CC)(COCCOC(=O)C=C)COCCOC(=O)C=C	inactive	
C[C@H]1O[C@H](O[C@H]2[C@H](O)[C@@H](O)[C@@H](O[C@H]3[C@H](O)[C@@H](O)[C@H](O)O[C@@H]3CO)O[C@@H]2CO)[C@H](O)[C@@H](O)[C@@H]1N[C@H]1C=C(CO)[C@@H](O)[C@H](O)[C@H]1O	inactive	
Cc1ccc2c(c1)c1c3n2CCNC3CCC1 (centres undefined)	inactive	
O=C(O)CCCC[P+](c1ccccc1)(c1ccccc1)c1ccccc1	inactive	
CC(C)C1OCCN1CCOC(=O)NCCCCCCNC(=O)OCCN1CCOC1C(C)C (centres undefined)	inactive	

SMILES	Potency	activation
CCCCCCCCSCc1cc(C)c(O)c(CSCCCCCCCC)c1	inactive	
CC(=O)Oc1cc(C(C)C)c(OCCN(C)C)cc1C	inactive	
CN(C)CCCOC1(Cc2ccccc2)CCCCCC1	inactive	
CC(C(=O)O)c1ccc(CC2CCCC2=O)cc1 (centres undefined)	inactive	
Nc1ccc(S(=O)(=O)Nc2ccnn2-c2ccccc2)cc1		-21.6% [at 19 µM]
Oc1cccc2[nH]ccc12	inactive	
C/C=C\C/C=C/CCCCCCCCOC(C)=O	inactive	
CC(C)OCC1CO1 (centres undefined)	inactive	
CCOC(=O)N1CCC(Nc2ccc(Cl)cc2N)CC1	inactive	
CC(C)(O)c1ccc(CNC(=O)c2cccnc2Oc2ccc(F)cc2)cc1	inactive	
NCC1CCC(C(=O)Oc2ccc(CCC(=O)O)cc2)CC1 (centres undefined)	inactive	
O=C(CCCl)NCc1ccccc1	inactive	
O=C(CCOCCOCCOCCOCCC(=O)Nc1c(I)cc(I)c(C(=O)O)c1I)Nc1c(I)cc(I)c(C(=O)O)c1I	inactive	
CC(C)C(=O)Nc1cccc(C(F)(F)F)c1	inactive	
Clc1ccnc(Cl)n1	inactive	

These molecules were tested against D(2) dopamine receptor (Homo sapiens) (UniProt P14416) (assay: Dopamine D2 receptor (DRD2) small molecule antagonists, cell-based qHTS assay (AID 1963595; active = well fitted inhibition curve with a large enough effect in the signal ratio in the repeat runs, with a control signal flat; the % refers to the signal ratio)). Conditions: HEK293-DRD2 cAMP HTRF antagonist mode; series mostly up to 92.4 µM.
Outline: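 Antagonism was scored as restored cAMP in HEK293-DRD2 cells. These cells were stimulated with 200 nM NKH477 and 12 nM quinpirole for 30 min at room temperature, in the presence of 0.1 mM Ro20-1724.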

SMILES	Potency	activity change, negative = inhibition
O=C(NS(=O)(=O)/C=C/c1ccccc1)c1ccc(F)cc1Cl	inactive	
CC(C)(Sc1cc(C(C)(C)C)c(O)c(C(C)(C)C)c1)Sc1cc(C(C)(C)C)c(O)c(C(C)(C)C)c1	inactive	
CC(C)NCCCC1(C(N)=O)c2ccccc2-c2ccccc21	inactive	
CCCCCc1ccc(N)cc1	inactive	
CC/C=C\CCOC(=O)c1ccccc1O	inactive	
CCCCCCCCCCCCCCNCCO	inactive	
O=C1OC(O)C(C(Cl)Cl)=C1Cl (centres undefined)	inactive	
CC1(C)CC(OC(=O)CCCCCCCCC(=O)OC2CC(C)(C)NC(C)(C)C2)CC(C)(C)N1		0.47% [at 18.9 µM]
C=CC(=O)OCCOCCOC(=O)C=C	inactive	
FC(F)(F)C(F)(F)C(F)(F)C(F)(F)C(F)(F)C(F)(F)C(F)(F)C(F)(F)Br	inactive	
C=CC(=O)OCCOCC(CC)(COCCOC(=O)C=C)COCCOC(=O)C=C	inactive	
C[C@H]1O[C@H](O[C@H]2[C@H](O)[C@@H](O)[C@@H](O[C@H]3[C@H](O)[C@@H](O)[C@H](O)O[C@@H]3CO)O[C@@H]2CO)[C@H](O)[C@@H](O)[C@@H]1N[C@H]1C=C(CO)[C@@H](O)[C@H](O)[C@H]1O	inactive	
CCCCCCCCCCCCCCBr	inactive	
Cc1ccc2c(c1)c1c3n2CCNC3CCC1 (centres undefined)	inactive	
CC(C)C1OCCN1CCOC(=O)NCCCCCCNC(=O)OCCN1CCOC1C(C)C (centres undefined)	inactive	
CCCCCCCCSCc1cc(C)c(O)c(CSCCCCCCCC)c1	inactive	
O=C(c1ccc(O)cc1)c1ccc(Cl)cc1	inactive	
CN(C)CCCOC1(Cc2ccccc2)CCCCCC1	inactive	
Nc1ccc(S(=O)(=O)Nc2ccnn2-c2ccccc2)cc1		1.2% [at 18.9 µM]
Oc1cccc2[nH]ccc12	inactive	
C/C=C\C/C=C/CCCCCCCCOC(C)=O	inactive	
CC(C)OCC1CO1 (centres undefined)	inactive	
CCOC(=O)N1CCC(Nc2ccc(Cl)cc2N)CC1	inactive	
CC(C)(O)c1ccc(CNC(=O)c2cccnc2Oc2ccc(F)cc2)cc1	inactive	
NCC1CCC(C(=O)Oc2ccc(CCC(=O)O)cc2)CC1 (centres undefined)	inactive	
O=C(CCOCCOCCOCCOCCC(=O)Nc1c(I)cc(I)c(C(=O)O)c1I)Nc1c(I)cc(I)c(C(=O)O)c1I	inactive	
CC(C)C(=O)Nc1cccc(C(F)(F)F)c1	inactive	
Clc1ccnc(Cl)n1	inactive	
